Source: PubChem BioAssay (NCI)
Compounds without any hit were thinned out: in the full panel of roughly 79,000, 15% have a hit. Calls of active or inactive are those of the source. Cut-off read from the data, not from the text of the source: active = growth inhibition above about 70%; inactive = the rest.

Experiment: NCI Yeast Anticancer Drug Screen. Data for the sgs1 mgt1 strain (AID 161);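 note: 0% = growth of cultures given vehicle only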
Conditions: S. cerevisiae sgs1 mgt1 strain, at 5.0 µM (retest, dose inferred, filed as 0.5), active compounds read high
Method in brief: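 Mutant yeast exposed to compound; growth scored against vehicle-only wells.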
In the case of COC(=O)c1ccc(NN)cc1, the growth inhibition is reported as 3% (inactive). For O=[N+]([O-])c1ccc(-c2nc3c(o2)CCC3)cc1, the growth inhibition was -22% (inactive). With Cc1ccc(S(=O)(=O)N/N=C(\C=C\c2ccccc2)c2ccccc2)cc1 the growth inhibition was 24% (inactive). In the case of [N-]=[N+]=NC1=CC(=O)c2cccc3cccc1c23, the growth inhibition is reported as 65% (inactive). For CCOc1ccc2nc3cc(Cl)ccc3[n+](C)c2c1, the growth inhibition was 15% (inactive). With Cc1ccc(C(c2ccc(N(C)C)cc2)c2ccc(N(C)C)cc2)cc1 the growth inhibition was 99% (active). With O=[N+]([O-])c1ccc2c(c1)[n+]([O-])c1[nH]c3ccccc3c1[n+]2[O-] (tested in a mixture with another compound) the growth inhibition was 68% (inactive). In the case of C/C(=N\NC(=S)N1CCCCCC1)c1cccc2cccnc12, the growth inhibition is reported as 7% (inactive). For CC(C)c1cc(O)c(C(C)(C)C)cc1Cl, the growth inhibition was -1% (inactive). With CN(C)c1ccc(/C=C(/NC(=O)c2ccccc2)c2nc3ccc(Cl)cc3[nH]2)cc1 the growth inhibition was -2% (inactive). With CC(C)(C)c1ccc2c(c1)C(O)(c1ccccc1)C1OC1(C(C)(C)C)C2=O (stereo not given) the growth inhibition was 16% (inactive). With CCCCCCCCCCCCOP(=O)(N1CC1(C)C)N1CC1(C)C (stereo not given) the growth inhibition was 1% (inactive). In the case of Cc1ccc(C(=O)CC(N)C(=O)O)cc1 (stereo not given), the growth inhibition is reported as -1% (inactive). For COC(=O)CCC(=O)NCCc1ccc2c([nH]c3ccccc32)c1C, the growth inhibition was 4% (inactive). In the case of Nc1ccc(C(=O)N/C(=C\C=C\c2ccco2)c2nc3c4c(ccc3[nH]2)C(=O)c2ccccc2C4=O)cc1, the growth inhibition is reported as 3% (inactive). With Oc1ccc(CCCCCc2ccc(O)cc2)cc1 the growth inhibition was 17% (inactive). In the case of O=C(O)C1C(C(=O)O)C2C(=O)C=CC1N2Cc1ccccc1 (stereo not given), the growth inhibition is reported as 5% (inactive). In the case of CC1(C)CC(=O)C(c2ccccc2[N+](=O)[O-])=C(O)C1, the growth inhibition is reported as 4% (inactive). With ON(Cc1ccccc1)C(=S)c1ccccc1 the growth inhibition was 24% (inactive). In the case of CCCCC(O)(c1ccc2nc(NC(=O)OC)[nH]c2c1)c1cccs1 (stereo not given), the growth inhibition is reported as -4% (inactive). With O=C(O)CC/C(=N\Nc1ccccc1)C(=O)O the growth inhibition was -8% (inactive). With CC(C)(c1ccc(OC#N)cc1)c1ccc(OC#N)cc1 the growth inhibition was 4% (inactive). In the case of C=CC(C)(CCC=C(C)C)OC(=O)Nc1ccccc1 (stereo not given), the growth inhibition is reported as -10% (inactive). With Cc1ccc(Cc2nc(=S)[nH][nH]2)cc1 the growth inhibition was -3% (inactive). For Cc1c(Cl)c(S(N)(=O)=O)cc2c1NC=NS2(=O)=O, the growth inhibition was -2% (inactive). For O=C(c1cccnc1)N(C1CCCCC1)C1CCCCC1, the growth inhibition was 2% (inactive). With COc1cc(NCC(C)(O)CN2CCC(C)CC2C)c2ncccc2c1 (stereo not given) the growth inhibition was 20% (inactive). With O=C1C=CC(=Nc2cccc3c2-c2ccccc2C3)O1 the growth inhibition was 99% (active). With CC(O)c1c2c(cc3c1CC1(C3)Cc3cc4c(c(C(C)O)c3C1)CCC4)CCC2 (stereo not given) the growth inhibition was -34% (inactive). With CCCCCCCCCCCCCCCC[N+](C)(C)CCl the growth inhibition was 99% (active). In the case of CCCCC(CC)CNc1ncnc2c1cnn2C (stereo not given), the growth inhibition is reported as 1% (inactive). In the case of O=C1NN(C2=NNC3(C(=O)N2)c2ccccc2-c2ccccc23)C(c2ccccc2)=N/C1=C/c1ccc(Cl)cc1, the growth inhibition is reported as -1% (inactive). For CCCCc1ccc2nccc(N/N=C/c3ccc(OC)c4ccccc34)c2c1, the growth inhibition was 2% (inactive). For CC(C)(C[NH-])C[NH-].[Cl][Pt+2]([Cl])([Cl])[Cl], the growth inhibition was 95% (active). For O=C(O)C1(Cc2ccc3c(c2)CCC3)Cc2ccccc2C1, the growth inhibition was 15% (inactive). For CCN(CC)C(C)(C)C(=O)/C=C/c1ccc(Cl)cc1, the growth inhibition was 24% (inactive). In the case of CCc1ccccc1NC(=O)C(=O)C(C#N)c1c(Cl)cccc1Cl (stereo not given), the growth inhibition is reported as -17% (inactive). In the case of COc1c(OC)c(C2(O)C(=O)N(C)c3ccccc32)c(OC)c(OC)c1C1(O)C(=O)N(C)c2ccccc21 (stereo not given), the growth inhibition is reported as -3% (inactive). With Nc1ccc2ccccc2c1N=Cc1ccccc1[N+](=O)[O-] the growth inhibition was 5% (inactive). With O=[N+]([O-])C1=Cc2cc(Cl)ccc2OC1c1cccc2ccccc12 (stereo not given) the growth inhibition was 97% (active).

Same assay, conditions: S. cerevisiae sgs1 mgt1 strain, at 50.0 µM (retest, dose inferred, filed as 5.0), active compounds read high
With COC(=O)c1ccc(NN)cc1 the growth inhibition was 17% (inactive). In the case of O=[N+]([O-])c1ccc(-c2nc3c(o2)CCC3)cc1, the growth inhibition is reported as -22% (inactive). In the case of Cc1ccc(S(=O)(=O)N/N=C(\C=C\c2ccccc2)c2ccccc2)cc1, the growth inhibition is reported as 47% (inactive). In the case of [N-]=[N+]=NC1=CC(=O)c2cccc3cccc1c23, the growth inhibition is reported as 99% (active). In the case of CCOc1ccc2nc3cc(Cl)ccc3[n+](C)c2c1, the growth inhibition is reported as 87% (active). For Cc1ccc(C(c2ccc(N(C)C)cc2)c2ccc(N(C)C)cc2)cc1, the growth inhibition was 95% (active). In the case of O=[N+]([O-])c1ccc2c(c1)[n+]([O-])c1[nH]c3ccccc3c1[n+]2[O-] (tested in a mixture with another compound), the growth inhibition is reported as 91% (active). For C/C(=N\NC(=S)N1CCCCCC1)c1cccc2cccnc12, the growth inhibition was 30% (inactive). With CC(C)c1cc(O)c(C(C)(C)C)cc1Cl the growth inhibition was 24% (inactive). For CN(C)c1ccc(/C=C(/NC(=O)c2ccccc2)c2nc3ccc(Cl)cc3[nH]2)cc1, the growth inhibition was -2% (inactive). In the case of CC(C)(C)c1ccc2c(c1)C(O)(c1ccccc1)C1OC1(C(C)(C)C)C2=O (stereo not given), the growth inhibition is reported as 82% (active). With CCCCCCCCCCCCOP(=O)(N1CC1(C)C)N1CC1(C)C (stereo not given) the growth inhibition was 67% (inactive). With Cc1ccc(C(=O)CC(N)C(=O)O)cc1 (stereo not given) the growth inhibition was -1% (inactive). In the case of COC(=O)CCC(=O)NCCc1ccc2c([nH]c3ccccc32)c1C, the growth inhibition is reported as 11% (inactive). In the case of Nc1ccc(C(=O)N/C(=C\C=C\c2ccco2)c2nc3c4c(ccc3[nH]2)C(=O)c2ccccc2C4=O)cc1, the growth inhibition is reported as 35% (inactive). In the case of Oc1ccc(CCCCCc2ccc(O)cc2)cc1, the growth inhibition is reported as 100% (active). For O=C(O)C1C(C(=O)O)C2C(=O)C=CC1N2Cc1ccccc1 (stereo not given), the growth inhibition was 65% (inactive). In the case of CC1(C)CC(=O)C(c2ccccc2[N+](=O)[O-])=C(O)C1, the growth inhibition is reported as 8% (inactive). For ON(Cc1ccccc1)C(=S)c1ccccc1, the growth inhibition was 98% (active). In the case of CCCCC(O)(c1ccc2nc(NC(=O)OC)[nH]c2c1)c1cccs1 (stereo not given), the growth inhibition is reported as 69% (inactive). With O=C(O)CC/C(=N\Nc1ccccc1)C(=O)O the growth inhibition was 84% (active). With CC(C)(c1ccc(OC#N)cc1)c1ccc(OC#N)cc1 the growth inhibition was 40% (inactive). With C=CC(C)(CCC=C(C)C)OC(=O)Nc1ccccc1 (stereo not given) the growth inhibition was 13% (inactive). For Cc1ccc(Cc2nc(=S)[nH][nH]2)cc1, the growth inhibition was 9% (inactive). For Cc1c(Cl)c(S(N)(=O)=O)cc2c1NC=NS2(=O)=O, the growth inhibition was -14% (inactive). With O=C(c1cccnc1)N(C1CCCCC1)C1CCCCC1 the growth inhibition was 6% (inactive). In the case of COc1cc(NCC(C)(O)CN2CCC(C)CC2C)c2ncccc2c1 (stereo not given), the growth inhibition is reported as 61% (inactive). For O=C1C=CC(=Nc2cccc3c2-c2ccccc2C3)O1, the growth inhibition was 99% (active). In the case of CC(O)c1c2c(cc3c1CC1(C3)Cc3cc4c(c(C(C)O)c3C1)CCC4)CCC2 (stereo not given), the growth inhibition is reported as 97% (active). In the case of CCCCCCCCCCCCCCCC[N+](C)(C)CCl, the growth inhibition is reported as 100% (active). In the case of CCCCC(CC)CNc1ncnc2c1cnn2C (stereo not given), the growth inhibition is reported as 94% (active). In the case of O=C1NN(C2=NNC3(C(=O)N2)c2ccccc2-c2ccccc23)C(c2ccccc2)=N/C1=C/c1ccc(Cl)cc1, the growth inhibition is reported as 6% (inactive). With CCCCc1ccc2nccc(N/N=C/c3ccc(OC)c4ccccc34)c2c1 the growth inhibition was 94% (active). For CC(C)(C[NH-])C[NH-].[Cl][Pt+2]([Cl])([Cl])[Cl], the growth inhibition was 99% (active). For O=C(O)C1(Cc2ccc3c(c2)CCC3)Cc2ccccc2C1, the growth inhibition was 15% (inactive). With CCN(CC)C(C)(C)C(=O)/C=C/c1ccc(Cl)cc1 the growth inhibition was 87% (active). In the case of CCc1ccccc1NC(=O)C(=O)C(C#N)c1c(Cl)cccc1Cl (stereo not given), the growth inhibition is reported as -33% (inactive). For COc1c(OC)c(C2(O)C(=O)N(C)c3ccccc32)c(OC)c(OC)c1C1(O)C(=O)N(C)c2ccccc21 (stereo not given), the growth inhibition was 1% (inactive). For Nc1ccc2ccccc2c1N=Cc1ccccc1[N+](=O)[O-], the growth inhibition was 92% (active). In the case of O=[N+]([O-])C1=Cc2cc(Cl)ccc2OC1c1cccc2ccccc12 (stereo not given), the growth inhibition is reported as 86% (active).
